# Assay outcomes from PubChem BioAssay.
# This is a sample that favours compounds with a hit; in the whole collection about 4.4% have one here.
# PfHsp90 set2: reduces growth (ATP signal) of yeast expressing P. falciparum Hsp90; 0.32% of 310,000 active; AID 504621; S. cerevisiae expressing PfHsp90, BacTiter-Glo ATP, 48 h; yeast lacking PDR1 and PDR3 efflux regulators; inhibition, % at 9.4 µM;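 active = every replicate shows inhibition above about 80%, whatever the replicate mean, limit read from the data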
# tim10-1 inh: inhibits growth of tim10-1 mutant yeast. 2.2% of 330,000 active. AID 463190. S. cerevisiae tim10-1 ts strain growth, BacTiter-Glo, 24 h. inhibition, % at 20 µM;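 active = inhibition of at least 40%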;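 also: mutant grown at 25 °C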
# TIM10 inh: inhibits growth of TIM10 yeast strain. S. cerevisiae TIM10 strain growth, BacTiter-Glo luminescence, 24 h. inhibition, % at 10 µM. 1.4% of 330,000 active. AID 463195;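 active = inhibition of 40% or more at the single tested concentration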;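 also: wild-type TIM10 isogenic control strain grown at permissive 25 °C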
# tim23-1 inh: inhibits growth of tim23-1 mutant yeast; S. cerevisiae tim23-1 growth, BacTiter-Glo luminescence, 24 h; inhibition, % at 20 µM; 1.3% of 330,000 active;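 active = growth inhibition of the mutant yeast at or above 50%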;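 also: temperature-sensitive mutant grown at 25 °C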
# SKKanGAS inh: SKKanGAS growth inhibition | S. pyogenes SKKanGAS, kanamycin growth, BacTiter-Glo, 6 h | inhibition, % at 7.5 µM | 1.3% of 300,000 active | AID 1662;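 active = mean replicate score, as percent of positive control median, at least 50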;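 also: strain carries kanamycin resistance gene driven by streptokinase promoter and grows in 40 µg/ml kanamycin; loss of luminescence reflects streptokinase promoter inhibition or plain growth inhibition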
# tim10-1 conf: tim10-1 yeast growth inhibition, confirmed; 56% of 7,400 active; AID 463213; shares compounds with tim10-1 inh; inhibition, % at 20 µM; S. cerevisiae tim10-1 ts strain growth, BacTiter-Glo, 24 h;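 active = inhibition of yeast growth at or above a set limit in either of two repeat tests at 20 µM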;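 also: tim10-1 mutant grown at permissive 25 °C to find synthetic lethal compounds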
# TIM10 conf: confirmation of TIM10 yeast growth inhibitors; shares compounds with TIM10 inh; S. cerevisiae tim10 strain growth, BacTiter-Glo luminescence, 24 h; inhibition, % at 10 µM; 63% of 4,600 active; AID 463215;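 active = inhibition of yeast growth at or above a set limit in either of two replicates at 10 µM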; also: this counterscreen used the strain with wild-type TIM10
# tim23-1 confirm: confirmation of tim23-1 mutant yeast growth inhibitors; shares compounds with tim23-1 inh; S. cerevisiae tim23-1 growth, BacTiter-Glo luminescence, 24 h; inhibition, % at 20 µM; 83% of 4,400 active; AID 463218;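 active = inhibition above about 39% in either of two replicate wells at 20 µM, limit read from the data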;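 also: temperature-sensitive tim23-1 mutant grown at 25 °C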
# Numbers stand for hits; – = inactive; ? = inconclusive; · = no result given.
SMILES,PfHsp90 set2,tim10-1 inh,TIM10 inh,tim23-1 inh,SKKanGAS inh,tim10-1 conf,TIM10 conf,tim23-1 confirm
CC(C)C(c1nnnn1C1CCCC1)N1CCc2ccccc21 (stereo unspecified),–,–,–,–,·,·,·,·
COc1ccc(-c2nn(C)c3sc(C(=O)NCc4ccco4)cc23)cc1OC,–,–,–,–,–,·,·,·
CCSc1nc2ccccc2n1CC(N)=O,·,–,–,–,–,·,·,·
CN(c1ccccc1)S(=O)(=O)c1cccc(NC(=O)C2=NN(c3ccccc3)C(=O)CC2)c1,–,–,–,–,·,·,·,·
Cc1c(N(C)S(=O)(=O)c2ccc(Cl)c(C(=O)N3CCC(C(N)=O)CC3)c2)c(=O)n(-c2ccccc2)n1C,–,–,–,–,–,·,·,·
Cc1ccc(O)c(N=Cc2cc(Cc3ccccc3)cc([N+](=O)[O-])c2O)c1,100.9,52.1,–,51.4,–,–,·,61.1
Cc1nc(N2CCN(Cc3ccc(Cl)cc3)CC2)c2oc3ccccc3c2n1,–,53,42,54,–,36,49,43
O=C1CS(=O)(=O)N(Cc2cccc(F)c2)c2ccc(Br)cc21,–,48,–,66,·,48,·,–
Cn1c2ccccc2c(=O)c2ccc(NCCc3cccs3)cc21,–,–,–,–,·,·,·,·
COC(=O)c1ccc2c(c1C(=O)OC)CN(S(=O)(=O)C(C)(C)C)[C@@H]2CCO,–,·,·,·,·,·,·,·
COc1cc(/C=C/C(=O)c2ccccc2O)cc(OC)c1OC,–,53,–,62,–,43,·,55
c1ccc(-c2nn3c(-c4ccco4)nnc3s2)nc1,–,–,–,–,–,·,·,·
Cc1ccc(C)c(NC(=S)NNc2ccc(F)cc2F)c1,–,47,–,58,–,42,·,57
N#CCCN(C(=O)COC(=O)C1CCN(S(=O)(=O)c2ccccc2C(F)(F)F)CC1)c1ccccc1,–,·,·,·,·,·,·,·
O=C(OCn1ncc(Cl)c(Cl)c1=O)c1ccc(C(F)(F)F)cc1,–,75,42,78,–,74,41,79
Cc1cc(C)cc(C(=O)OCC(=O)Nc2ncccn2)c1,–,–,–,–,·,·,·,·
N/C(Cc1cccs1)=N\OC(=O)COc1ccc(Br)cc1Cl,–,58,–,68,–,59,·,87
CN(Cc1nccs1)C(=O)C1CCC(=O)N(CCc2ccc(Cl)cc2)C1 (stereo unspecified),–,–,–,–,–,·,·,·
CC(C)c1ccc(NC(=O)/C(C#N)=C/c2ccncc2)cc1,–,54,–,78,–,–,·,55
NC(=O)CC(NC(=O)c1cccc(Br)c1)c1ccc(NC2CCN(Cc3ccccc3)CC2)c([N+](=O)[O-])c1 (stereo unspecified),–,–,–,–,–,·,·,·
CCOC(=O)C1=C(Cc2ccc(F)cc2)C(=O)c2ccccc2C1=O,–,57,64,66,–,68,57,71
c1ccc2c(CN3CCOCC3)c3ccccc3c(CN3CCOCC3)c2c1,·,53,61,84,–,52,50,–
Cc1ccc(C(=O)c2coc3c2C(=O)C(=O)c2ccccc2-3)cc1,141,93,97,85,–,94,96,95
O=C(/C=C/c1ccccc1[N+](=O)[O-])c1ccccc1Br,104,63,64,80,–,73,70,79
COc1ccc(-c2cc3nc(C)n(N)c(=O)c3s2)cc1,?,65,58,69,88,66,48,68
SMILES,PfHsp90 set2,tim10-1 inh,TIM10 inh,tim23-1 inh,SKKanGAS inh,tim10-1 conf,TIM10 conf,tim23-1 confirm
COc1ccc(C(=O)O/N=C(\N)c2ccccc2)c(OC)c1,–,76,70,60,·,72,67,87
O=C(NCc1cccnc1)C12CC3CC(CC(Cl)(C3)C1)C2,–,–,–,–,–,·,·,·
Cc1cccc(C(=O)N2CCCC(N3CCN(c4ccc(F)cc4)CC3)C2)n1 (stereo unspecified),–,–,–,–,–,·,·,·
Cc1ccc(-n2nc3c(c2NC(=O)c2cc4ccccc4o2)CS(=O)(=O)C3)cc1,–,40,–,51,–,–,·,47
Cc1cccc(C(=O)NC2CCN(CC(=O)NCc3ccccc3F)CC2)c1,–,–,–,–,–,·,·,·
CC(C)COC(=O)C(C#N)c1nc2ccccc2nc1N1CCN(Cc2ccccc2)CC1 (stereo unspecified),–,42,–,51,–,–,·,–
O=C(NN=C1CCCCCC1)c1cccs1,–,–,–,–,–,·,·,·
CCC(C)n1c(/C=C/c2ccccc2)nc2ccccc21 (stereo unspecified),–,45,44,53,–,35,–,50
CCOC(=O)/C(=N/Nc1ccc(C)cc1)S(=O)(=O)c1ccc(Cl)cc1,–,–,–,–,–,·,·,·
O=c1c2c(-c3cccs3)csc2ncn1/N=C/c1ccccn1,–,56,–,61,–,60,·,62
CCN/N=C(\Cc1nc2ccccc2[nH]1)c1ccccc1,–,–,–,–,–,·,·,·
CC(C)(C)c1ccc(NC(=O)N2CCCN(c3ccc([N+](=O)[O-])cn3)CC2)cc1,–,43,43,61,–,50,42,57
CCOC(=O)NN=C1c2ccccc2-c2ccccc21,–,–,–,–,–,·,·,·
CCn1c(C(=O)NC(C)c2ccc3c(c2)OCCO3)cc2sccc21 (stereo unspecified),–,44,–,53,–,32,·,46
CCOC(=O)C1CCN(S(=O)(=O)c2ccc(NC(=O)c3ccco3)cc2)CC1,–,69,66,65,–,62,55,69
Oc1ccc(Br)cc1C=Nc1ccc(Cl)cc1,–,–,–,–,–,·,·,·
O=C(/C=C/c1ccnc2ccccc12)c1cccs1,85,71,79,67,–,72,83,–
O=C(Nc1ccc(F)cc1)C1C(c2ccccc2)C1(Cl)Cl (stereo unspecified),–,48,41,59,–,39,–,40
Cc1[nH]n(-c2ccccc2)c(=O)c1C(C[N+](=O)[O-])c1ccc(Cl)cc1 (stereo unspecified),·,58,49,86,–,48,–,84
CC(=O)c1ccc(OC(=O)CCNC(=O)c2ccccc2)cc1,–,–,–,–,·,·,·,·
O=C(Nc1ccc(Cl)cc1)C(Cl)C(=O)c1ccccc1 (stereo unspecified),–,55,59,70,–,56,81,76
O=C(/C=C/c1ccc2c(c1)OCCCO2)c1ccccc1O,–,53,60,50,–,46,–,–
Cc1ccc(C(=O)OCn2ncc(Cl)c(Cl)c2=O)cc1,96,75,72,79,–,78,70,71
Oc1ccc(Oc2ccc3c(C(F)(F)F)cc(C(F)(F)F)nc3n2)cc1,–,40,43,56,–,–,–,49
CCOc1cc(/C=C2\N=C(C)OC2=O)cc(Cl)c1OCC(=O)OC,–,–,–,–,–,·,·,·
COc1ccc([C@@H]2CC=C(C(=O)O)[C@H](c3ccc(F)cc3)N2S(=O)(=O)c2ccccc2C)cc1,–,–,–,–,·,·,·,·
Cc1c(C(=O)OCC(=O)Nc2ccc(C(N)=O)cc2)cccc1[N+](=O)[O-],–,–,–,–,–,·,·,·
